# Test results as given in PubChem BioAssay (Tox21).
# Where “and” joins values, the source holds several entries; their conditions need not be identical. Identical values can stand only once. Records with an inconclusive call do not appear. Entries that show only a call come without a potency. Some structures have more than one record in an assay (separate samples or runs), and their calls can disagree. Calls of active or inactive are those of the source. Unless noted, calls follow the shape of the dose curve; as a rule, active = well fitted curve in the direction sought with a large enough effect in the repeat runs; inconclusive = weak or mixed curves; inactive = no such curve, though single readings can be large; an effect the other way counts as inactive or inconclusive.
# Columns and labels:
# [1] = qHTS assay to identify small molecule agonists of the hypoxia (HIF-1) signaling pathway - cell viability counter screen (AID 1224844; calls by dose curve; also: nearly all actives have a fitted effect of over 50% in size; also: potency is read from the fitted curve at half-maximal effect)
# Procedure, shortened: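 Luminescent ATP content (CellTiter-Glo, 30 min, room temperature) served as the viability measure in HRE-bla ME-180 cells exposed to compounds for 17 hrs in low-serum medium (0.5% dialyzed FBS).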
# [2] = qHTS assay to identify small molecule agonists of H2AX (AID 1224845; active = well fitted activation curve with a large enough effect in the signal ratio in the repeat runs, not every such curve was filed as active; the % refers to the signal ratio; also: potency is read from the fitted curve at half-maximal effect)
# Procedure, shortened: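 Phospho-H2AX Ser139 measured by HTRF (ex 320 nm; em 665 and 620 nm) after 24 hr antibody incubation. Compounds, 15 concentrations, 0.76% DMSO, were applied to CHO-K1 cells for 3hr at 37C before lysis.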
# [3] = qHTS assay to identify small molecule agonists of the hypoxia (HIF-1) signaling pathway (AID 1224846; active = well fitted activation curve with a large enough effect in the signal ratio in the repeat runs, not every such curve was filed as active; the % refers to the signal ratio)
# Procedure, shortened: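 Measured by blue/green FRET after loading CCF4-AM: beta-lactamase expressed from a hypoxia response element in ME-180 cells. Test agents were delivered in DMSO and left 17 hrs; cells had been plated 5 hrs earlier in low-serum (0.5% dialyzed FBS) medium.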
# [4] = qHTS assay to identify small molecule agonists of H2AX - cell viability counter screen (AID 1224847; calls by dose curve; also: nearly all actives have a fitted effect of over 30% in size; also: potency is read from the fitted curve at half-maximal effect)
# Procedure, shortened: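 CHO-K1 wt, 1000 cells/well, o/n 37C; cpds 15 conc, 3 h 37C, 0.76% DMSO; CellTiter-Glo, 30 min RT, luminescence.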
# [5] = qHTS assay to identify small molecule antagonists of the estrogen related receptor (ERR) signaling pathway from Tox21 library (AID 1224848); also: nearly all actives have a fitted effect of over 50% in size; also: potency is read from the fitted curve at half-maximal effect
# Procedure, shortened: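 Reading was by luminescence 30 min after ONE-Glo addition. Before that, ERR cells at 2,000 per well had rested 6 h at 37 C/5% CO2 and then received pin-tooled compounds in DMSO for 18 h at 37 C.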
# [6] = qHTS assay to identify small molecule agonists of the estrogen related receptor (ERR) signaling pathway from Tox21 library (AID 1224849; calls by dose curve; also: nearly all actives have a fitted effect of over 15% in size); details: ERR reporter cell line, ONE-Glo luciferase, 18 h
# Procedure, shortened: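 We plated ERR reporter cells, waited 6 h, added compounds in DMSO by pin tool and incubated them 18 h at 37 C. ONE-Glo was then added and luminescence read after 30 min.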
# [7] = qHTS RealTime-Glo MT Cell Viability Assay in HepG2 cells - 24 hour (AID 1224867); also: nearly all actives have a fitted effect of over 50% in size; also: potency is read from the fitted curve at half-maximal effect
# Procedure, shortened: (§1)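 qHTS, HepG2, 600 cells/well, RealTime-Glo (NanoLuc + prosubstrate) added with cells; 5 h preincubation; DMSO compound addition; 37 C; luminescence at 0/8/16/24/32/40 h.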
# [8] = qHTS RealTime-Glo MT Cell Viability Assay in HEK293 cells - 32 hour (AID 1224868); also: nearly all actives have a fitted effect of over 50% in size; also: potency is read from the fitted curve at half-maximal effect
# Procedure, shortened: (§2)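 Assay medium contained NanoLuc luciferase plus cell-permeant prosubstrate, added with HEK293 cells at 600 cells/well. After 5 h at 37 C/5% CO2 compounds were added; plates stayed at 37 C for 40 h with serial luminescence reads.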
# [9] = A CellTox Green Cytotoxicity Assay to monitor cytotoxicity in HEK293 cells - 0 hour (AID 1224869); also: nearly all actives have a fitted effect of over 50% in size
# Procedure, shortened: (§3)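 Each value comes from one timepoint of a single continuous run in which HEK293 cells with CellTox Green were exposed to compound for up to 40 h at 37 C, dye fluorescence rising with cell death.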
# [10] = qHTS RealTime-Glo MT Cell Viability Assay in HepG2 cells - 40 hour (AID 1224870); also: nearly all actives have a fitted effect of over 50% in size; also: potency is read from the fitted curve at half-maximal effect
# Procedure, shortened: (§4)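 Real-time viability: cells seeded at 600 per well together with NanoLuc and cell-permeant prosubstrate, compounds added after 5 h incubation. Luminescence tracked at 0, 8, 16, 24, 32 and 40 h of exposure.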
# [11] = A CellTox Green Cytotoxicity Assay to monitor cytotoxicity in HEK293 cells - 40 hour (AID 1224871); also: nearly all actives have a fitted effect of over 45% in size; also: potency is read from the fitted curve at half-maximal effect
# Procedure, shortened: as §3
# [12] = qHTS RealTime-Glo MT Cell Viability Assay in HEK293 cells - 16 hour (AID 1224872); also: nearly all actives have a fitted effect of over 50% in size; also: potency is read from the fitted curve at half-maximal effect
# Procedure, shortened: as §2
# [13] = qHTS RealTime-Glo MT Cell Viability Assay in HepG2 cells - 8 hour (AID 1224873); also: nearly all actives have a fitted effect of over 55% in size
# Procedure, shortened: as §4
# [14] = A CellTox Green Cytotoxicity Assay to monitor cytotoxicity in HEK293 cells - 24 hour (AID 1224875); also: nearly all actives have a fitted effect of over 45% in size
# Procedure, shortened: as §3
# [15] = A CellTox Green Cytotoxicity Assay to monitor cytotoxicity in HepG2 cells - 16 hour (AID 1224876); also: nearly all actives have a fitted effect of over 45% in size; also: potency is read from the fitted curve at half-maximal effect
# Procedure, shortened: (§5)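 Continuous culture of HepG2 cells with a membrane-impermeant DNA dye; rising fluorescence marks dead cells. Compound exposure lasted up to 40 h at 37 C, with reads every 8 h from 0 h.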
# [16] = qHTS RealTime-Glo MT Cell Viability Assay in HepG2 cells - 32 hour (AID 1224877); also: nearly all actives have a fitted effect of over 55% in size; also: potency is read from the fitted curve at half-maximal effect
# Procedure, shortened: as §1
# [17] = A CellTox Green Cytotoxicity Assay to monitor cytotoxicity in HepG2 cells - 24 hour (AID 1224878); also: nearly all actives have a fitted effect of over 45% in size; also: potency is read from the fitted curve at half-maximal effect
# Procedure, shortened: as §5
# [18] = qHTS RealTime-Glo MT Cell Viability Assay in HEK293 cells - 0 hour (AID 1224880)
# Procedure, shortened: (§6)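 qHTS format; HEK293 cells with NanoLuc/prosubstrate reagent, 37 C/5% CO2 for 5 h pre-dosing; compounds 23 nL in DMSO; luminescence at each time point reflects viable cells.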
# [19] = qHTS RealTime-Glo MT Cell Viability Assay in HEK293 cells - 40 hour (AID 1224874); details: RealTime-Glo luminescence; max response: stronger effect = lower value; also: nearly all actives have a fitted effect of over 50% in size; also: potency is read from the fitted curve at half-maximal effect
# Procedure, shortened: as §6
# [20] = A CellTox Green Cytotoxicity Assay to monitor cytotoxicity in HepG2 cells - 40 hour (AID 1224879); also: nearly all actives have a fitted effect of over 40% in size; also: potency is read from the fitted curve at half-maximal effect
# Procedure, shortened: as §5
smiles,measurement,setting,value
CCCCC(C#N)(Cn1cncn1)c1ccc(Cl)cc1 (stereo not drawn),Potency,[1],inactive
same,Potency,[2],inactive
same,outcome,[3],inactive
same,Potency,[4],inactive
same,Potency,[5],48.4 µM (active)
same,"activity change, positive = activation",[6]; at 92.4 µM (top of the series),-34.1% (inactive) and -20% (inactive)
same,Potency,[7],inactive
same,Potency,[8],inactive
same,Potency,[9],inactive
same,Potency,[10],inactive
same,Potency,[11],inactive
same,Potency,[12],inactive
same,Potency,[13],inactive
same,Potency,[14],inactive
same,Potency,[15],inactive
same,Potency,[16],inactive
same,Potency,[17],inactive
same,Potency,[18],inactive
Cl,Potency,[1],inactive
same,Potency,[2],inactive
same,outcome,[3],inactive
same,Potency,[4],inactive
same,Potency,[7],inactive
same,Potency,[8],inactive
same,Potency,[9],inactive
same,Potency,[10],inactive
same,Potency,[11],inactive
same,Potency,[12],inactive
same,Potency,[13],inactive
same,max response,[19],0.872% (inactive) and 8.14% (inactive)
same,Potency,[14],inactive
same,Potency,[15],inactive
same,Potency,[16],inactive
same,Potency,[17],inactive
same,Potency,[20],inactive
same,Potency,[18],inactive
COP(=S)(OC)Oc1ccc(S(=O)(=O)N(C)C)cc1,Potency,[1],inactive
same,Potency,[2],inactive
same,outcome,[3],inactive
same,Potency,[4],inactive
same,Potency,[5],inactive
same,"activity change, positive = activation",[6]; at 42.5 µM (top of the series),-5.44% (inactive)
same,"activity change, positive = activation",[6]; at 92.4 µM (top of the series),-12.4% (inactive)
same,Potency,[7],inactive
same,Potency,[8],inactive
same,Potency,[9],inactive
same,Potency,[10],inactive
same,Potency,[11],inactive
same,Potency,[12],inactive
same,Potency,[13],inactive
same,max response,[19],-18.5% (inactive) and -16.7% (inactive)
same,Potency,[15],inactive
same,Potency,[16],inactive
same,Potency,[17],inactive
same,Potency,[20],inactive
same,Potency,[18],inactive
Brc1ccc(Br)cc1,Potency,[1],inactive
same,Potency,[2],inactive
same,outcome,[3],inactive
same,Potency,[4],inactive
same,Potency,[5],inactive
same,"activity change, positive = activation",[6]; at 92.4 µM (top of the series),7.62% (inactive) and 5.83% (inactive)
same,Potency,[8],inactive
same,Potency,[9],inactive
same,Potency,[10],inactive
same,Potency,[11],inactive
same,Potency,[12],inactive
same,max response,[19],1.04% (inactive) and 3.61% (inactive)
same,Potency,[14],inactive
same,Potency,[16],inactive
same,Potency,[17],inactive
same,Potency,[20],inactive
C[C@]12CC[C@H]3[C@@H](CCC4=CC(=O)CC[C@@H]43)[C@@H]1CC[C@@H]2O,Potency,[1],inactive
same,Potency,[2],99.8 µM (active)
same,outcome,[3],inactive
same,Potency,[4],inactive
same,Potency,[7],inactive
same,Potency,[8],inactive
same,Potency,[9],inactive
same,Potency,[10],inactive
same,Potency,[11],inactive
same,Potency,[12],inactive
same,Potency,[13],inactive
same,max response,[19],-22.5% (inactive)
same,Potency,[16],inactive
same,Potency,[17],inactive
same,Potency,[20],inactive
same,Potency,[18],inactive
CC(C)CON=O,Potency,[1],inactive
same,Potency,[2],inactive
same,outcome,[3],inactive
same,Potency,[4],inactive
same,Potency,[7],inactive
same,Potency,[8],inactive
same,Potency,[9],inactive
same,Potency,[10],inactive
same,Potency,[11],inactive
same,Potency,[12],inactive
same,Potency,[13],inactive
same,max response,[19],8.89% (inactive) and 0.247% (inactive)
same,Potency,[14],inactive
same,Potency,[15],inactive
same,Potency,[16],inactive
same,Potency,[17],inactive
same,Potency,[20],inactive
same,Potency,[18],inactive
Cc1ccc(N=CN(C)C=Nc2ccc(C)cc2C)c(C)c1,Potency,[1],43.8 µM (active) and 30.9 µM (active) and inactive
same,Potency,[2],inactive
same,outcome,[3],inactive
same,Potency,[4],101 µM (active) and inactive
same,Potency,[7],inactive
same,Potency,[8],43.8 µM (active) and 43.6 µM (active) and inactive
same,Potency,[9],inactive
same,Potency,[10],inactive
same,Potency,[11],inactive
same,Potency,[12],43.8 µM (active) and 38.9 µM (active) and inactive
same,Potency,[13],inactive
same,Potency,[19],43.8 µM (active) and 43.6 µM (active)
same,max response,[19],-1.79% (inactive)
same,Potency,[14],inactive
same,Potency,[16],inactive
same,Potency,[17],43.6 µM (active) and inactive
same,Potency,[20],43.6 µM (active) and inactive
same,Potency,[18],inactive
CCOP(=S)(OCC)OP(=S)(OCC)OCC,Potency,[1],inactive
same,Potency,[2],inactive
same,outcome,[3],inactive
same,Potency,[4],inactive
same,Potency,[5],inactive
same,"activity change, positive = activation",[6]; at 92.4 µM (top of the series),-12.2% (inactive) and -0.199% (inactive)
same,Potency,[7],inactive
same,Potency,[8],inactive
same,Potency,[9],inactive
same,Potency,[10],inactive
same,Potency,[11],inactive
same,Potency,[12],inactive
same,max response,[19],3.87% (inactive) and 10.7% (inactive)
same,Potency,[14],inactive
same,Potency,[15],inactive
same,Potency,[16],inactive
same,Potency,[17],inactive
same,Potency,[20],inactive
same,Potency,[18],inactive
O=S(=O)(O)C(F)(F)C(F)(F)C(F)(F)C(F)(F)C(F)(F)C(F)(F)C(F)(F)C(F)(F)F,Potency,[1],33 µM (active) and 49 µM (active) and 12.3 µM (active)
same,Potency,[2],inactive
same,outcome,[3],inactive
same,Potency,[4],inactive
same,Potency,[5],inactive
same,"activity change, positive = activation",[6]; at 92.4 µM (top of the series),-7.99% (inactive) and -0.0044% (inactive) and -21.1% (inactive)
same,Potency,[7],inactive
same,Potency,[8],inactive
same,Potency,[9],inactive
same,Potency,[10],inactive
same,Potency,[11],33 µM (active) and inactive and 21.9 µM (active)
same,Potency,[12],inactive
same,max response,[19],-24.5% (inactive) and 0.151% (inactive)
same,Potency,[16],inactive
same,Potency,[17],18.6 µM (active) and inactive
same,Potency,[20],16.5 µM (active) and inactive
same,Potency,[18],inactive
N#CC(c1ccccc1)c1ccccc1,Potency,[1],inactive
same,Potency,[2],inactive
same,outcome,[3],inactive
same,Potency,[4],inactive
same,Potency,[5],inactive
same,"activity change, positive = activation",[6]; at 92.4 µM (top of the series),-14.8% (inactive) and -8.2% (inactive)
same,Potency,[7],inactive
same,Potency,[8],inactive
same,Potency,[9],inactive
same,Potency,[10],inactive
same,Potency,[11],inactive
same,Potency,[12],inactive
same,Potency,[13],inactive
same,max response,[19],-11% (inactive)
same,Potency,[14],inactive
same,Potency,[15],inactive
same,Potency,[16],inactive
same,Potency,[17],inactive
same,Potency,[20],inactive
same,Potency,[18],inactive
OC(c1ccc(Cl)cc1)(c1cncnc1)c1ccccc1Cl (stereo not drawn),Potency,[1],inactive
same,Potency,[2],91.4 µM (active) and inactive
same,outcome,[3],inactive
same,Potency,[4],115 µM (active)
same,Potency,[5],11.1 µM (active) and 54.5 µM (active)
same,"activity change, positive = activation",[6]; at 92.4 µM (top of the series),-83.4% (inactive) and -41.2% (inactive)
same,Potency,[7],31.4 µM (active)
same,Potency,[8],6.27 µM (active) and 24.5 µM (active)
same,Potency,[9],inactive
same,Potency,[10],17.7 µM (active) and inactive
same,Potency,[11],19.8 µM (active) and inactive
same,Potency,[12],11.2 µM (active)
same,Potency,[19],5.59 µM (active) and 27.5 µM (active)
same,Potency,[15],49.8 µM (active) and inactive
same,Potency,[16],17.7 µM (active) and inactive
same,Potency,[17],25 µM (active) and inactive
same,Potency,[20],17.7 µM (active) and inactive
same,Potency,[18],inactive
CCC(=O)Nc1ccc(Cl)c(Cl)c1,Potency,[1],inactive
same,Potency,[2],inactive
same,outcome,[3],inactive
same,Potency,[4],inactive
same,Potency,[7],inactive
same,Potency,[8],44.5 µM (active)
same,Potency,[9],inactive
same,Potency,[10],inactive
same,Potency,[11],inactive
same,Potency,[12],44.5 µM (active)
same,Potency,[13],inactive
same,Potency,[19],22.3 µM (active) and 43.6 µM (active)
same,Potency,[16],inactive
same,Potency,[17],inactive
same,Potency,[20],inactive
